# In PMC11062922 (Nature Chemical Biology, 2023):
# Like-named read-outs stand apart in the source and are kept apart here.
# Assays:
# IRAK4 = settings: read-out: apparent Kd, n = 1
# LATS1 = settings: read-out: apparent Kd, n = 1
# [1] = compound concentrations:100 nM and 1000 nM (sheet 'Lestaurtinib' of Supplementary Table 1),run:Lestaurtinib_02443_R2,Plate:MR009
# [2] = compound concentrations:100 nM and 1000 nM (sheet 'Lestaurtinib' of Supplementary Table 1),run:Lestaurtinib_02443_R3,Plate:MR009
# [3] = compound concentrations:100 nM and 1000 nM (sheet 'Lestaurtinib' of Supplementary Table 1),run:Lestaurtinib_02482_R1,Plate:MR011
# [4] = compound concentrations:100 nM and 1000 nM (sheet 'Lestaurtinib' of Supplementary Table 1),run:Lestaurtinib_02482_R2,Plate:MR011
# [5] = compound concentrations:100 nM and 1000 nM (sheet 'Lestaurtinib' of Supplementary Table 1),run:Lestaurtinib_02482_R3,Plate:MR011
# [6] = compound concentrations:100 nM and 1000 nM (sheet 'Lestaurtinib' of Supplementary Table 1),run:Lestaurtinib_02577_R1,Plate:MR016
# [7] = compound concentrations:100 nM and 1000 nM (sheet 'Lestaurtinib' of Supplementary Table 1),run:Lestaurtinib_02577_R2,Plate:MR016
# [8] = compound concentrations:100 nM and 1000 nM (sheet 'Lestaurtinib' of Supplementary Table 1),run:Lestaurtinib_02577_R3,Plate:MR016
# [9] = compound concentrations:100 nM and 1000 nM (sheet 'Lestaurtinib' of Supplementary Table 1),run:Lestaurtinib_02601_R2,Plate:MR018
# [10] = compound concentrations:100 nM and 1000 nM (sheet 'Lestaurtinib' of Supplementary Table 1),run:Lestaurtinib_02606_R1,Plate:MR019
substance,measurement,setting,value
Lestaurtinib,potency estimated from few doses,IRAK4; [1],92.2 nM
same,potency estimated from few doses,IRAK4; [2],98.9 nM
same,potency estimated from few doses,"IRAK4; compound concentrations:100 nM and 1000 nM (sheet 'Lestaurtinib' of Supplementary Table 1),run:Lestaurtinib_02473_R1,Plate:MR010",79.8 nM
same,potency estimated from few doses,"IRAK4; compound concentrations:100 nM and 1000 nM (sheet 'Lestaurtinib' of Supplementary Table 1),run:Lestaurtinib_02473_R2,Plate:MR010",132 nM
same,potency estimated from few doses,"IRAK4; compound concentrations:100 nM and 1000 nM (sheet 'Lestaurtinib' of Supplementary Table 1),run:Lestaurtinib_02473_R3,Plate:MR010",96.5 nM
same,potency estimated from few doses,IRAK4; [3],78.2 nM
same,potency estimated from few doses,IRAK4; [4],180 nM
same,potency estimated from few doses,IRAK4; [5],99.7 nM
same,potency estimated from few doses,"IRAK4; compound concentrations:100 nM and 1000 nM (sheet 'Lestaurtinib' of Supplementary Table 1),run:Lestaurtinib_02496_R1,Plate:MR013",124 nM
same,potency estimated from few doses,"IRAK4; compound concentrations:100 nM and 1000 nM (sheet 'Lestaurtinib' of Supplementary Table 1),run:Lestaurtinib_02496_R2,Plate:MR013",146 nM
same,potency estimated from few doses,"IRAK4; compound concentrations:100 nM and 1000 nM (sheet 'Lestaurtinib' of Supplementary Table 1),run:Lestaurtinib_02496_R3,Plate:MR013",193 nM
same,potency estimated from few doses,"IRAK4; compound concentrations:100 nM and 1000 nM (sheet 'Lestaurtinib' of Supplementary Table 1),run:Lestaurtinib_02566_R1,Plate:MR014",142 nM
same,potency estimated from few doses,"IRAK4; compound concentrations:100 nM and 1000 nM (sheet 'Lestaurtinib' of Supplementary Table 1),run:Lestaurtinib_02566_R3,Plate:MR014",80.8 nM
same,potency estimated from few doses,IRAK4; [6],88.6 nM
same,potency estimated from few doses,IRAK4; [7],97.5 nM
same,potency estimated from few doses,IRAK4; [8],63.8 nM
same,potency estimated from few doses,"IRAK4; compound concentrations:100 nM and 1000 nM (sheet 'Lestaurtinib' of Supplementary Table 1),run:Lestaurtinib_02601_R1,Plate:MR018",144 nM
same,potency estimated from few doses,IRAK4; [9],142 nM
same,potency estimated from few doses,IRAK4; [10],88.5 nM
same,potency estimated from few doses,"IRAK4; compound concentrations:100 nM and 1000 nM (sheet 'Lestaurtinib' of Supplementary Table 1),run:Lestaurtinib_02624_R2,Plate:MR020",143 nM
same,potency estimated from few doses,"IRAK4; compound concentrations:100 nM and 1000 nM (sheet 'Lestaurtinib' of Supplementary Table 1),run:Lestaurtinib_02624_R3,Plate:MR020",124 nM
same,potency estimated from few doses,"IRAK4; compound concentrations:100 nM and 1000 nM (sheet 'Lestaurtinib' of Supplementary Table 1),run:Lestaurtinib_02724_R2,Plate:MR021",99.3 nM
same,potency estimated from few doses,"IRAK4; compound concentrations:100 nM and 1000 nM (sheet 'Lestaurtinib' of Supplementary Table 1),run:Lestaurtinib_02741_R1,Plate:MR023",89.6 nM
same,potency estimated from few doses,"IRAK4; compound concentrations:100 nM and 1000 nM (sheet 'Lestaurtinib' of Supplementary Table 1),run:Lestaurtinib_02741_R3,Plate:MR023",71.3 nM
same,potency estimated from few doses,"IRAK4; compound concentrations:100 nM and 1000 nM (sheet 'Lestaurtinib' of Supplementary Table 1),run:Lestaurtinib_02748_R3,Plate:MR024",80.9 nM
same,potency estimated from few doses,"IRAK4; compound concentrations:100 nM and 1000 nM (sheet 'Lestaurtinib' of Supplementary Table 1),run:Lestaurtinib_02752_R2,Plate:MR025",160 nM
same,potency estimated from few doses,"IRAK4; compound concentrations:100 nM and 1000 nM (sheet 'Lestaurtinib' of Supplementary Table 1),run:Lestaurtinib_02752_R3,Plate:MR025",80.1 nM
same,potency estimated from few doses,"IRAK4; compound concentrations:100 nM and 1000 nM (sheet 'Lestaurtinib' of Supplementary Table 1),run:Lestaurtinib_02765_R2,Plate:MR026",75.7 nM
same,potency estimated from few doses,"IRAK4; compound concentrations:100 nM and 1000 nM (sheet 'Lestaurtinib' of Supplementary Table 1),run:Lestaurtinib_02766_R2,Plate:MR027",146 nM
same,potency estimated from few doses,"IRAK4; compound concentrations:100 nM and 1000 nM (sheet 'Lestaurtinib' of Supplementary Table 1),run:Lestaurtinib_02766_R3,Plate:MR027",121 nM
same,potency estimated from few doses,"IRAK4; compound concentrations:100 nM and 1000 nM (sheet 'Lestaurtinib' of Supplementary Table 1),run:Lestaurtinib_02768_R1,Plate:MR028",136 nM
same,potency estimated from few doses,"IRAK4; compound concentrations:100 nM and 1000 nM (sheet 'Lestaurtinib' of Supplementary Table 1),run:Lestaurtinib_02768_R2,Plate:MR028",97.8 nM
same,potency estimated from few doses,"IRAK4; compound concentrations:100 nM and 1000 nM (sheet 'Lestaurtinib' of Supplementary Table 1),run:Lestaurtinib_02795_R2,Plate:MR022",94.1 nM
same,potency estimated from few doses,"IRAK4; compound concentrations:100 nM and 1000 nM (sheet 'Lestaurtinib' of Supplementary Table 1),run:Lestaurtinib_02795_R3,Plate:MR022",239 nM
same,potency estimated from few doses,"IRAK4; compound concentrations:100 nM and 1000 nM (sheet 'Lestaurtinib' of Supplementary Table 1),run:Lestaurtinib_02896_R1,Plate:MR030",113 nM
same,potency estimated from few doses,"IRAK4; compound concentrations:100 nM and 1000 nM (sheet 'Lestaurtinib' of Supplementary Table 1),run:Lestaurtinib_03172_R2,Plate:MR031",66.2 nM
same,potency estimated from few doses,"IRAK4; compound concentrations:100 nM and 1000 nM (sheet 'Lestaurtinib' of Supplementary Table 1),run:Lestaurtinib_03252_R1,Plate:MR032",95.9 nM
same,potency estimated from few doses,"IRAK4; compound concentrations:100 nM and 1000 nM (sheet 'Lestaurtinib' of Supplementary Table 1),run:Lestaurtinib_03260_R2,Plate:MR033",132 nM
same,potency estimated from few doses,"IRAK4; compound concentrations:100 nM and 1000 nM (sheet 'Lestaurtinib' of Supplementary Table 1),run:Lestaurtinib_03260_R3,Plate:MR033",85.1 nM
same,potency estimated from few doses,"LATS1; compound concentrations:100 nM and 1000 nM (sheet 'Lestaurtinib' of Supplementary Table 1),run:Lestaurtinib_02339_R1,Plate:MR001",27.8 nM
same,potency estimated from few doses,"LATS1; compound concentrations:100 nM and 1000 nM (sheet 'Lestaurtinib' of Supplementary Table 1),run:Lestaurtinib_02339_R2,Plate:MR001",31.4 nM
same,potency estimated from few doses,"LATS1; compound concentrations:100 nM and 1000 nM (sheet 'Lestaurtinib' of Supplementary Table 1),run:Lestaurtinib_02339_R3,Plate:MR001",37.3 nM
same,potency estimated from few doses,"LATS1; compound concentrations:100 nM and 1000 nM (sheet 'Lestaurtinib' of Supplementary Table 1),run:Lestaurtinib_02364_R2,Plate:MR002",22.6 nM
same,potency estimated from few doses,"LATS1; compound concentrations:100 nM and 1000 nM (sheet 'Lestaurtinib' of Supplementary Table 1),run:Lestaurtinib_02364_R3,Plate:MR002",44.1 nM
same,potency estimated from few doses,"LATS1; compound concentrations:100 nM and 1000 nM (sheet 'Lestaurtinib' of Supplementary Table 1),run:Lestaurtinib_02367_R1,Plate:MR003",27.8 nM
same,potency estimated from few doses,"LATS1; compound concentrations:100 nM and 1000 nM (sheet 'Lestaurtinib' of Supplementary Table 1),run:Lestaurtinib_02367_R2,Plate:MR003",40.3 nM
same,potency estimated from few doses,"LATS1; compound concentrations:100 nM and 1000 nM (sheet 'Lestaurtinib' of Supplementary Table 1),run:Lestaurtinib_02367_R3,Plate:MR003",22.1 nM
same,potency estimated from few doses,"LATS1; compound concentrations:100 nM and 1000 nM (sheet 'Lestaurtinib' of Supplementary Table 1),run:Lestaurtinib_02381_R1,Plate:MR004",27 nM
same,potency estimated from few doses,"LATS1; compound concentrations:100 nM and 1000 nM (sheet 'Lestaurtinib' of Supplementary Table 1),run:Lestaurtinib_02407_R1,Plate:MR005",39.5 nM
same,potency estimated from few doses,"LATS1; compound concentrations:100 nM and 1000 nM (sheet 'Lestaurtinib' of Supplementary Table 1),run:Lestaurtinib_02407_R2,Plate:MR005",27.7 nM
same,potency estimated from few doses,"LATS1; compound concentrations:100 nM and 1000 nM (sheet 'Lestaurtinib' of Supplementary Table 1),run:Lestaurtinib_02422_R1,Plate:MR006",34.2 nM
same,potency estimated from few doses,"LATS1; compound concentrations:100 nM and 1000 nM (sheet 'Lestaurtinib' of Supplementary Table 1),run:Lestaurtinib_02422_R3,Plate:MR006",34.2 nM
same,potency estimated from few doses,"LATS1; compound concentrations:100 nM and 1000 nM (sheet 'Lestaurtinib' of Supplementary Table 1),run:Lestaurtinib_02437_R1,Plate:MR007",35 nM
same,potency estimated from few doses,"LATS1; compound concentrations:100 nM and 1000 nM (sheet 'Lestaurtinib' of Supplementary Table 1),run:Lestaurtinib_02437_R2,Plate:MR007",27 nM
same,potency estimated from few doses,"LATS1; compound concentrations:100 nM and 1000 nM (sheet 'Lestaurtinib' of Supplementary Table 1),run:Lestaurtinib_02437_R3,Plate:MR007",0.206 nM
same,potency estimated from few doses,"LATS1; compound concentrations:100 nM and 1000 nM (sheet 'Lestaurtinib' of Supplementary Table 1),run:Lestaurtinib_02438_R3,Plate:MR008",29 nM
same,potency estimated from few doses,LATS1; [1],30.6 nM
same,potency estimated from few doses,LATS1; [2],38.6 nM
same,potency estimated from few doses,LATS1; [3],38.1 nM
same,potency estimated from few doses,LATS1; [4],32.7 nM
same,potency estimated from few doses,LATS1; [5],46 nM
same,potency estimated from few doses,"LATS1; compound concentrations:100 nM and 1000 nM (sheet 'Lestaurtinib' of Supplementary Table 1),run:Lestaurtinib_02572_R1,Plate:MR015",18 nM
same,potency estimated from few doses,"LATS1; compound concentrations:100 nM and 1000 nM (sheet 'Lestaurtinib' of Supplementary Table 1),run:Lestaurtinib_02572_R2,Plate:MR015",23.5 nM
same,potency estimated from few doses,"LATS1; compound concentrations:100 nM and 1000 nM (sheet 'Lestaurtinib' of Supplementary Table 1),run:Lestaurtinib_02572_R3,Plate:MR015",22.5 nM
same,potency estimated from few doses,LATS1; [6],36.6 nM
same,potency estimated from few doses,LATS1; [7],51.4 nM
same,potency estimated from few doses,LATS1; [8],63.8 nM
same,potency estimated from few doses,"LATS1; compound concentrations:100 nM and 1000 nM (sheet 'Lestaurtinib' of Supplementary Table 1),run:Lestaurtinib_02584_R2,Plate:MR017",50.1 nM
same,potency estimated from few doses,"LATS1; compound concentrations:100 nM and 1000 nM (sheet 'Lestaurtinib' of Supplementary Table 1),run:Lestaurtinib_02584_R3,Plate:MR017",45.2 nM
same,potency estimated from few doses,LATS1; [9],79.1 nM
same,potency estimated from few doses,"LATS1; compound concentrations:100 nM and 1000 nM (sheet 'Lestaurtinib' of Supplementary Table 1),run:Lestaurtinib_02601_R3,Plate:MR018",55.9 nM
same,potency estimated from few doses,LATS1; [10],39.1 nM
same,potency estimated from few doses,"LATS1; compound concentrations:100 nM and 1000 nM (sheet 'Lestaurtinib' of Supplementary Table 1),run:Lestaurtinib_02606_R2,Plate:MR019",35.8 nM
